Results: PubChem BioAssay
The source made the active and inactive calls.

Key:
[1] = A549 cell viability effects, profiling panel, calcein-AM fluorescence, 48 h, basal (AID 1162); details: higher = more signal
[2] = adipocyte viability effects, profiling panel, cell-based, 3T3-L1 adipocytes, calcein-AM fluorescence, 48 h, basal (AID 1163); details: 3T3-L1 adipocytes viability, higher = more signal
[3] = HepG2 cell viability effects, profiling panel, calcein-AM fluorescence, 48 h, basal (AID 1164); details: higher = more signal
[4] = MM1S cell viability effects, profiling panel, calcein-AM fluorescence, 48 h, basal (AID 1165); details: higher = more signal;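 note: viability of MM1S multiple myeloma cells under basal unstimulated conditions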
[5] = basal RPMI8226 viability, no added stimulus, profiling panel, cell-based, calcein-AM fluorescence, 48 h, PK04 Diversity Set (AID 1166); details: RPMI8226 myeloma viability, higher = more signal;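 note: cells grown under basal conditions without added stimulus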
[6] = basal HepG2 mitochondrial membrane potential changes, profiling panel, cell-based, JC-1 fluorescence, 24 h, 100 nL compound (AID 1167); details: higher = more signal
[7] = basal 3T3-L1 adipocyte mitochondrial potential changes, profiling panel, cell-based, JC-1 fluorescence, 3T3-L1 adipocytes, 24 h, 100 nL compound (AID 1168); details: JC-1 mitochondrial fluorescence, higher = more signal, called active from +8 up or from −8 down
[8] = basal RPMI8226 mitochondrial membrane potential changes, profiling panel, cell-based, JC-1 fluorescence, 24 h, 100 nL compound (AID 1169); details: RPMI8226 myeloma, JC-1 mitochondrial potential fluorescence, higher = more signal
[9] = basal MM1S mitochondrial membrane potential changes, profiling panel, cell-based, JC-1 fluorescence, 24 h, 100 nL compound (AID 1170); details: higher = more signal
[10] = A549 lung cancer cell viability effects, profiling panel, resazurin fluorescence, 24 h, PK04 Diversity Set (AID 1171); details: higher = more signal, called active from +8 up or from −8 down
Note: test concentration not given here.

SMILES	z-score [1]	z-score [2]	z-score [3]	z-score [4]	z-score [5]	z-score [6]	z-score [7]	z-score [8]	z-score [9]	z-score [10]
COc1ccc([Si](C)(C)[C@H]2[C@H](CCO)O[C@@]3(C(=O)N(Cc4cccc(N5C(=O)COc6ccccc65)c4)c4ccccc43)[C@@H]2C)cc1	-0.533	0.167	-4.12	-2.21	-3.93	0.0559	1.93 (inactive)	-1.05	-1.5	-2.14 (inactive)
CN1C(=O)C2C=CC(C(O)c3cccc4ccccc34)N(N3CCCCC3)C2C1=O (stereo not given)	-0.866	-0.576	-0.776	-1.21	-0.493	-1.79	-1.53 (inactive)	0.776	-0.382	0.294 (inactive)
C=C(COC)/C(=C/C[C@H](OC(=O)c1ccncc1)c1ccccc1OCCO)c1cnc2ccccc2c1	0.265	0.688	-0.693	-2.28	-0.533	1.23	-0.296 (inactive)	-0.32	-0.0279	2.05 (inactive)
CN(C)CCCNC(=O)[C@@]1(C)c2ccccc2C(=O)N(Cc2ccccc2)[C@H]1c1ccc(CO)cc1	0.0156	0.451	0.339	-0.748	0.3	0.303	0.457 (inactive)	-0.798	0.445	0.356 (inactive)
CCOC(=O)C[C@H]1[C@H](OC(=O)Cc2ccc3c(c2)OCO3)[C@@H](NC(=O)Cc2ccc(OC)cc2)c2cc(OCCCO)ccc2N1C(=O)c1ccc2ccccc2n1	2.47	0.189	1.37	0.631	-0.577	1.84	0.929 (inactive)	0.628	0.819	-0.23 (inactive)
O=C1OCC=C[C@H]2OC34C=CCN(Cn5nnc6ccccc65)C(=O)[C@H]3N(CCCO)C(=O)[C@@H]4[C@@H]12 (stereo not given in full)	-0.267	0.832	-0.64	0.266	0.0897	-0.541	0.904 (inactive)	-0.252	-1.33	-0.813 (inactive)
O=C1O[C@H](c2ccccc2)[C@H](c2ccccc2)N2[C@H]1[C@@H](C(=O)NC[C@H](O)c1ccccc1)[C@]1(C(=O)Nc3ccc(C#CCCO)cc31)[C@H]2c1ccc(OCCO)cc1	1.12	1.25	1.49	-0.156	0.868	-0.274	-0.0786 (inactive)	-0.165	-0.389	-0.0659 (inactive)
C=C(/C(=C/C[C@H](OC(=O)c1ccncc1)c1ccc(CO)o1)c1cc(C(=O)OC)ccc1OC)C(C)C	-0.762	-0.0308	-1.15	-1.26	-0.524	-0.133	-1.63 (inactive)	-0.324	-0.251	-0.18 (inactive)
NCCCCCNC(=O)[C@@H]1C[C@@H]2C(=O)NCC(=O)N2[C@@H]1c1cccc(OCCO)c1	-0.507	1.11	-0.531	-0.686	-0.947	1.5	-0.298 (inactive)	0.00435	0.53	-0.505 (inactive)
O=C1N(Cc2ccccc2)Cc2ccccc2[C@@H]2OC(c3ccc(OCCCO)cc3)=N[C@]12CCS(=O)(=O)c1ccccc1	0.589	-1.46	0.151	-1.25	-1.08	-0.565	0.676 (inactive)	-1.14	-0.156	0.403 (inactive)
COCCOC(=O)N1C(=O)[C@@]2(c3cc(C#CCC(C(=O)OC)C(=O)OC)ccc31)[C@H](C(=O)N1CCc3cc(OC)c(OC)cc3C1)[C@H]1C(=O)O[C@H](c3ccccc3)[C@H](c3ccccc3)N1[C@@H]2c1ccc(OCCO)cc1	0.206	0.105	1.42	-0.219	0.0896	-0.781	0.512 (inactive)	-0.637	-1.28	-0.225 (inactive)
O=C(NCc1ccccc1)[C@@H]1c2ccccc2C(=O)N(Cc2ccccc2C(F)(F)F)[C@H]1c1ccc(CO)cc1	0.369	0.275	1.53	0.0209	-0.133	2.36	-0.182 (inactive)	0.744	-0.962	-0.307 (inactive)
O=C1O[C@@H](c2ccccc2)[C@@H](c2ccccc2)N2[C@@H](c3ccc(OCCO)cc3)[C@]3(C(=O)Nc4ccccc43)[C@@H](C(=O)O)[C@H]12	-0.644	0.624	-0.888	0.243	-0.146	-1.36	-0.174 (inactive)	-0.0788	-1.13	0.225 (inactive)
NC(=O)NCC#Cc1ccc2c(c1)[C@]1(C(=O)N2)[C@H](C(=O)NC[C@H](O)c2ccccc2)[C@H]2C(=O)O[C@H](c3ccccc3)[C@H](c3ccccc3)N2[C@@H]1c1ccc(OCCO)cc1	-0.313	0.468	0.0249	-0.254	1.25	-2.05	-0.183 (inactive)	-1.1	-0.642	0.818 (inactive)
C[C@H]1NC(=O)[C@@]23C(=O)N[C@@H](Cc4ccccc4)C2[C@H](C)[C@@]2(C)O[C@H]2C3/C=C/C/C=C\CNC(=O)[C@H](Cc2ccccc2)NC1=O (stereo not given in full)	-0.518	0.76	-0.607	0.401	-0.45	0.88	-0.588 (inactive)	0.331	1.02	0.0548 (inactive)
C=C(COC)/C(=C/C[C@H](OC(C)=O)c1ccc(OCCO)cc1)c1cc(C(=O)OC)ccc1OC	1.82	0.852	0.883	-1.01	0.598	2.6	1.57 (inactive)	0.0179	-0.444	1.47 (inactive)

SMILES	z-score [1]	z-score [2]	z-score [3]	z-score [4]	z-score [5]	z-score [6]	z-score [7]	z-score [8]	z-score [9]	z-score [10]
Cc1ccc(S[C@]2(C(=O)NCC(F)(F)F)CC(=O)N(Cc3ccccc3C(F)(F)F)[C@@H]2c2ccc(CO)cc2I)cc1	1.45	-0.438	0.707	-1.56	-1.71	0.16	0.0898 (inactive)	-0.597	-2.22	0.328 (inactive)
CC(CO)N1C(=O)[C@@H]2[C@H]3C(=O)OCC=C[C@H]3OC23C=CCN(CCN2CCOCC2)C(=O)[C@@H]13 (stereo not given in full)	-0.313	0.344	-0.0457	0.646	-0.0704	-0.382	0.126 (inactive)	0.0907	0.12	-0.147 (inactive)
O=C1C2C=CC(C(O)c3ccc(Br)cc3)N(Nc3ccccc3F)C2C(=O)N1c1ccccc1 (stereo not given)	1.79	0.085	0.418	1.05	-0.0004	-0.629	-1.56 (inactive)	0.417	-1.46	0.0502 (inactive)
O=C(NCC(F)(F)F)[C@@H]1c2ccccc2C(=O)N(Cc2ccccc2C(F)(F)F)[C@H]1c1ccc(CO)cc1	0.215	-0.484	0.0606	0.0756	-0.328	0.277	-1.07 (inactive)	0.0161	-0.894	0.456 (inactive)
CC(C)C(=C=CC[C@H](O)c1ccc(OCCO)cc1)C[C@H](O)c1ccccn1	1.84	-0.245	1.34	-1.86	-0.121	0.421	-0.0235 (inactive)	-0.479	-0.5	1.15 (inactive)
Cc1cc(C)c(C(O)C2C=CC3C(=O)NC(=O)C3N2Nc2ccc(Cl)cc2Cl)c(C)c1 (stereo not given)	-2.15	-0.22	-1.68	-3.52	-3.03	-2.65	-0.143 (inactive)	-1.02	-0.44	-1.59 (inactive)
CN(C)C(=O)[C@@]1(Cc2ccccc2CN=[N+]=[N-])N=C(c2ccc(OCCCO)cc2)O[C@H]1c1ccccc1CN=[N+]=[N-]	-0.446	-0.182	-1.29	-1.42	-3.77	1.11	-1.34 (inactive)	-1.12	-2.11	-0.67 (inactive)
OCC1CC(c2ccccc2)=NO1 (stereo not given)	0.71	0.311	-0.0218	0.554	-0.676	0.883	-0.765 (inactive)	0.527	-0.201	0.281 (inactive)
COCCOC(=O)N1C(=O)[C@@]2(c3cc(C#CCNC(N)=O)ccc31)[C@H](C(=O)N1CCc3cc(OC)c(OC)cc3C1)[C@H]1C(=O)O[C@H](c3ccccc3)[C@H](c3ccccc3)N1[C@@H]2c1ccccc1OCCO	0.573	0.376	0.479	0.576	-0.529	-1.2	1.72 (inactive)	-0.502	-0.98	-0.286 (inactive)
[N-]=[N+]=Nc1ccccc1C[C@]1(C(=O)N2CCOCC2)N=C(c2ccc(OCCCO)cc2)O[C@H]1c1ccccc1	0.375	0.854	1.58	-0.35	-0.911	1.99	1.18 (inactive)	-1.18	-0.438	0.0917 (inactive)
CC(=O)c1ccc(C(O)C2C=CC3C(=O)N(c4ccccc4)C(=O)C3N2Nc2ccc(C#N)cc2)cc1 (stereo not given)	-0.53	-0.292	-0.477	-0.262	-0.821	-1.19	-1.06 (inactive)	-0.257	-0.0349	-0.178 (inactive)
COC(=O)c1c2oc(c1C(=O)OC)C(=O)N(C)Cc1cn(nn1)C[C@H](Cc1ccccc1)NC(=O)N[C@H](CO)CC2	-0.145	0.129	-0.0951	0.273	-0.743	-0.649	-0.164 (inactive)	0.256	-0.31	-0.213 (inactive)
COc1ccc(CCNC(=O)[C@@H]2c3ccccc3C(=O)N(Cc3cc(C(F)(F)F)cc(C(F)(F)F)c3)[C@H]2c2ccc(CO)cc2)cc1	1.64	1.58	1.17	-1.4	-0.35	1.61	-0.497 (inactive)	-0.0116	0.29	0.349 (inactive)
O=C1OCCC/C=C\[C@H]2OC34C=CCN(CCN5CCOCC5)C(=O)[C@H]3N(CCCCCCO)C(=O)[C@@H]4C12 (stereo not given in full)	0.26	1.3	1.18	1.54	0.279	0.538	0.587 (inactive)	0.0622	-0.955	-0.168 (inactive)
O=C1C=C(c2ccccc2)C(=O)c2ccc([C@H]3Oc4ccccc4S(=O)(=O)N4CCC[C@@H]34)cc21	-0.309	-0.319	-1.07	-3.23	-4.03	-3.82	-1.83 (inactive)	-1.23	-2.69	-0.602 (inactive)
